The source made the active and inactive calls.
How the values were obtained:
[1] = system: Plasmodium falciparum Sir2 (PF13_0152, Sir2A); assay: Plasmodium falciparum Sir2A binding compounds – biochemical, small-molecule microarray, 635 nm fluorescence, primary screen (AID 1098); details: fluorescence 635 nm, higher = more signal;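 further: score merges spot fluorescence intensity with its signal-to-noise ratio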
[2] = probe aDKK1 binding to arrayed compounds – biochemical, biotinylated probe, 635/667 nm fluorescence, primary screen (AID 1099); details: small-molecule microarray, higher = more signal;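 further: score merges 667nm spot fluorescence with signal to noise across triplicate slides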
[3] = probe aCHRDL2 binding to arrayed compounds – biochemical, biotinylated probe, 635/667 nm fluorescence, primary screen (AID 1100); details: small-molecule microarray, higher = more signal
[4] = change in splice reporter luminescence, either direction, cell-based, HEK293, spliceosome inhibition project, primary screen (AID 1101); details: HEK293 splicing luciferase reporter, 24 h, higher = more signal, called active from +8 up or from −8 down;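 further: HEK293 cells carrying a splicing-competent luciferase reporter gene; test concentration not given here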
[5] = target: Fibroblast growth factor 10 (Homo sapiens) (UniProt O15520); assay: compounds binding fibroblast growth factor 10 – biochemical, small-molecule microarray, 635 nm fluorescence, primary screen (AID 1102); details: FGF10 binding, fluorescence 635 nm, higher = more signal
[6] = system: glycogen synthase kinase-3 (GSK3A per assay name; protocol says GSK3B); assay: compounds binding glycogen synthase kinase-3 – biochemical, small-molecule microarray, 635 nm fluorescence, GSK3A, primary screen (AID 1103); details: fluorescence 635 nm, higher = more signal; further: the record names both GSK3A and GSK3B
[7] = target: Epidermal growth factor receptor (Homo sapiens) (UniProt P00533); assay: compounds binding epidermal growth factor receptor – biochemical, small-molecule microarray, 635 nm fluorescence, primary screen (AID 1104); details: EGFR binding, higher = more signal;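 further: score merges 667 nm emission intensity with spot signal to noise over triplicate slides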
[8] = target: Follistatin-related protein 3 (Homo sapiens) (UniProt O95633); assay: compounds binding follistatin-related protein 3 – biochemical, small-molecule microarray, 635 nm fluorescence, primary screen (AID 1105); details: FSTL3 binding, higher = more signal;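 further: score merges emission near 667 nm and signal to noise per printed spot across three slides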
[9] = target: Dickkopf-related protein 1 (Homo sapiens) (UniProt O94907); assay: small molecules binding DKK1 protein – biochemical, small-molecule microarray, 635 nm fluorescence scan, primary screen (AID 1106); details: higher = more signal;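 further: score merges emission near 667 nm with signal to noise over three replicate slides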
[10] = system: Inhibin beta A chain (activin A); assay: small molecules binding activin A – biochemical, small-molecule microarray, 635 nm fluorescence scan, primary screen (AID 1107); details: INHBA, higher = more signal;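 further: mouse activin A protein probed at 4.33 µg/mL on printed slides; score merges bound-protein fluorescence near 667 nm with spot signal-to-noise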
[11] = system: Human papillomavirus type 1a protein E7 (residues 44-93); assay: small molecules binding HPV E7 44-93 – biochemical, small-molecule microarray, residues 44-93, 635 nm fluorescence, primary screen (AID 1108); details: fluorescence 635 nm, higher = more signal;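 further: E7 fragment applied at 1 µg/mL in TBST for 1 h at 4 C; score combines spot fluorescence with its signal to noise ratio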
[12] = hepatitis C replication reporter changes, two-sided – Huh7 cells, luciferase reporter, HCV replication inhibitor project, primary screen (AID 1109); details: Huh7 HCV replicon luciferase reporter, 48 h; higher = more signal;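 further: huh7 hepatoma cells harbouring a luciferase neomycin HCV replicon reporter; luciferase luminescence as measure of HCV replicon replication; test concentration not given here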
[13] = target: Left-right determination factor 2 (Homo sapiens) (UniProt O00292); assay: small molecules binding LEFTY2 protein – biochemical, small-molecule microarray, 635 nm fluorescence scan, primary screen (AID 1110); details: higher = more signal
[14] = target: Calmodulin-1 (Homo sapiens) (UniProt P0DP23); assay: small molecules binding calmodulin-1 with EGTA – biochemical, small-molecule microarray, Cy5-labelled CALM1, profiling panel (AID 1111); details: Cy5-CALM1 binding fluorescence, higher = more signal;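 further: labelled calmodulin applied in Tris saline Tween buffer holding calcium plus EGTA and DTT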
[15] = target: Calmodulin-1 (Homo sapiens) (UniProt P0DP23); assay: small molecules binding Ca-loaded calmodulin-1 – biochemical, small-molecule microarray, Cy5-labelled CALM1, plus calcium, artefact control for SMM control-protein annotation, profiling panel (AID 1112); details: Cy5-CALM1 binding fluorescence, higher = more signal;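 further: score merges spot fluorescence with signal to noise from triplicate slides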
[16] = probe aWnt5a binding to arrayed compounds – biochemical, biotinylated probe, 635/667 nm fluorescence, primary screen (AID 1113); details: small-molecule microarray, higher = more signal;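 further: score merges 667 nm fluorescence intensity with signal-to-noise per printed feature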
[17] = probe aShh binding to arrayed compounds – biochemical, biotinylated probe, 635/667 nm fluorescence, primary screen (AID 1114); details: small-molecule microarray, higher = more signal;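 further: probe is biotin-labelled aShh protein from a stem cell growth factor screen; measures binding of labelled protein to compounds printed on the slide; score merges feature fluorescence at 667 nm with signal-to-noise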
[18] = probe aNog binding to arrayed compounds – biochemical, biotinylated probe, 635/667 nm fluorescence, primary screen (AID 1115); details: small-molecule microarray, higher = more signal;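 further: probe is biotinylated aNog protein used at 0.15 µg/mL for 1 h at 4 C; z-score combines 667 nm fluorescence of each spot with its signal to noise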
[19] = target: Torsin-1A-interacting protein 1 (Homo sapiens) (UniProt Q5JTV8); assay: compound microarray binding of lysate hLAP1 – cell lysate, small-molecule microarray, COS7 lysate, 635/667 nm fluorescence, primary screen (AID 1116); details: 635 nm fluorescence, higher = more signal
[20] = target: Alpha-bungarotoxin (Bungarus multicinctus) (UniProt P60615); assay: compounds binding labelled alpha-BTX control protein – biochemical, small-molecule microarray, Alexa647 label, 635/667 nm fluorescence, artefact control for SMM control protein annotation, profiling panel (AID 1117); details: alpha-BTX-A647 binding fluorescence, higher = more signal
Sequence of Alpha-bungarotoxin (Bungarus multicinctus) (P60615 whole entry, looked up): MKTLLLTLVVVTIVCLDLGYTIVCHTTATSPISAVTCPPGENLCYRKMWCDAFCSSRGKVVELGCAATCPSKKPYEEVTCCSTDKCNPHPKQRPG

Sequence of Fibroblast growth factor 10 (Homo sapiens) (O15520 whole entry, looked up): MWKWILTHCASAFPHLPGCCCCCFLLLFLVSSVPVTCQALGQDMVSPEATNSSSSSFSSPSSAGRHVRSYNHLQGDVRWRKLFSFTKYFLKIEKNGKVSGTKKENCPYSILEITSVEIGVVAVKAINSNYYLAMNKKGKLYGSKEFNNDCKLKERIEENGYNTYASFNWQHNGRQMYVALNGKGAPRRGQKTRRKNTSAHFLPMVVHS
Sequence of Torsin-1A-interacting protein 1 (Homo sapiens) (Q5JTV8 whole entry, looked up): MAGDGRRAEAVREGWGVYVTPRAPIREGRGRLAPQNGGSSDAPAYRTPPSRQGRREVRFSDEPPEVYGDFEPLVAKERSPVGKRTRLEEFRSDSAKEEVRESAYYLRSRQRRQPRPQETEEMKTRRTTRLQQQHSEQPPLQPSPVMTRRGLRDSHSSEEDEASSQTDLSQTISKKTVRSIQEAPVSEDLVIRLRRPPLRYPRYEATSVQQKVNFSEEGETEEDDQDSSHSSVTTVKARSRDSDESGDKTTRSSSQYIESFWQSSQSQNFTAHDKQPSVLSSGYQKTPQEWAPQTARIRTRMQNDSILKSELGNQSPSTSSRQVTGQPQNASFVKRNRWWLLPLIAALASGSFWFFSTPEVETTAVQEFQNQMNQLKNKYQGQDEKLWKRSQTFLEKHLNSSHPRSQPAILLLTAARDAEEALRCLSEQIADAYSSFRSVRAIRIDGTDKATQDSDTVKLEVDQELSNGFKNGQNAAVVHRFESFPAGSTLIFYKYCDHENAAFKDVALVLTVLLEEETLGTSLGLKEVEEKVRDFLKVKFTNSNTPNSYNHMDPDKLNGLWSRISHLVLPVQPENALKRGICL
Sequence of Epidermal growth factor receptor (Homo sapiens) (P00533 whole entry, looked up): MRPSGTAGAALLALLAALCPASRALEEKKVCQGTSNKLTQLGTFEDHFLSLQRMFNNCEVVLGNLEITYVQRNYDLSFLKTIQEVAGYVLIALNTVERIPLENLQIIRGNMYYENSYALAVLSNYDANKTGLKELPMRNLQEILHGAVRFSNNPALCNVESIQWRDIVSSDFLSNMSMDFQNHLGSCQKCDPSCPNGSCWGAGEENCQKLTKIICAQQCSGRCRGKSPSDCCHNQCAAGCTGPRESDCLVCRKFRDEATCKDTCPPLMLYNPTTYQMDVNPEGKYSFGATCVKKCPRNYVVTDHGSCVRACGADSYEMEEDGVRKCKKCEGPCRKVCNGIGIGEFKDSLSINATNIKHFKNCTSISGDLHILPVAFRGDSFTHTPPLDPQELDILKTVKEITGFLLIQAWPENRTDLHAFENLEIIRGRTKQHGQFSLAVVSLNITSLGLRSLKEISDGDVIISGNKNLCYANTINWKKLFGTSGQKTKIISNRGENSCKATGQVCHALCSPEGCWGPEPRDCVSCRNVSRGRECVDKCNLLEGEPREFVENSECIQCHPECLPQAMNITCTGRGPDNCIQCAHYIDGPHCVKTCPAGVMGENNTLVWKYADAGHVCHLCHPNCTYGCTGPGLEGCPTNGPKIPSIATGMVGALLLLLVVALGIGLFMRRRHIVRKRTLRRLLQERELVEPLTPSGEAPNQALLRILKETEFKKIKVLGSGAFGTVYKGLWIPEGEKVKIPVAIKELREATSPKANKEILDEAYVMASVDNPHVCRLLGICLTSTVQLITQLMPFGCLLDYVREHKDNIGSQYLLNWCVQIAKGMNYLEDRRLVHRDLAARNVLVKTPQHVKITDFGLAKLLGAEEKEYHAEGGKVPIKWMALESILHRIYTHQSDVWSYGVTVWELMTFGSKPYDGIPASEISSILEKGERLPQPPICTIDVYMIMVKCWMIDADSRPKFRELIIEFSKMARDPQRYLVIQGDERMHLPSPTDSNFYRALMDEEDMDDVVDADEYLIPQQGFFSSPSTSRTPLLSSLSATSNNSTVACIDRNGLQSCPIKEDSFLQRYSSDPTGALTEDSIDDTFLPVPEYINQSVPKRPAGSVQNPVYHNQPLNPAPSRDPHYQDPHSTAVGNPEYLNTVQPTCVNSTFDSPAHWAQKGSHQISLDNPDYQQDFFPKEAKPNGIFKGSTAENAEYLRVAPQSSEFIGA
Sequence of Left-right determination factor 2 (Homo sapiens) (O00292 whole entry, looked up): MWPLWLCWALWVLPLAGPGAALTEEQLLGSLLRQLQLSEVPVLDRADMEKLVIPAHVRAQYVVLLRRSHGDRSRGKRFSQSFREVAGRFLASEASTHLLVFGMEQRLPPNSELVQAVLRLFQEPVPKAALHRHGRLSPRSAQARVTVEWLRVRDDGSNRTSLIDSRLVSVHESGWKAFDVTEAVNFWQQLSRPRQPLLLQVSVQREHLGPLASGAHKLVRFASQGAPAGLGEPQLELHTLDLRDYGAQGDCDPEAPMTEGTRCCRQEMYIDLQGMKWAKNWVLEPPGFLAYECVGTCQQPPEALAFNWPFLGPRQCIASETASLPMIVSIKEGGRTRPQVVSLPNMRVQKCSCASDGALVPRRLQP
Sequence of Dickkopf-related protein 1 (Homo sapiens) (O94907 whole entry, looked up): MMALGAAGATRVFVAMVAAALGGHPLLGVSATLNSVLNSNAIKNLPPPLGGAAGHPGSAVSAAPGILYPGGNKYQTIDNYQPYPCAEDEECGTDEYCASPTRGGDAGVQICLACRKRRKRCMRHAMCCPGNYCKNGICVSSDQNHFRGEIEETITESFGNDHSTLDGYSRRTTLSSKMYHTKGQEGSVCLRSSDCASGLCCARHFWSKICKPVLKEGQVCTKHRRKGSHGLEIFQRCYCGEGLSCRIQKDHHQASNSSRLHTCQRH
Sequence of Follistatin-related protein 3 (Homo sapiens) (O95633 whole entry, looked up): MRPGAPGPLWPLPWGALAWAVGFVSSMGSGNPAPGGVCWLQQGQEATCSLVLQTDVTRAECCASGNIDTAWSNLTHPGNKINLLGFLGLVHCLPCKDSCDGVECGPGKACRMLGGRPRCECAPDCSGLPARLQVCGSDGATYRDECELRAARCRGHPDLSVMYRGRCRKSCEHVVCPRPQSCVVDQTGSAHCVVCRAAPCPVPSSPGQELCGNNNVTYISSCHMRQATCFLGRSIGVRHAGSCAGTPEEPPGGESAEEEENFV

Row | Structure (SMILES) | composite z-score [1] | composite z-score [2] | composite z-score [3] | z-score [4] | composite z-score [5] | composite z-score [6] | composite z-score [7] | composite z-score [8] | composite z-score [9] | composite z-score [10] | composite z-score [11] | z-score [12] | composite z-score [13] | composite z-score [14] | composite z-score [15] | composite z-score [16] | composite z-score [17] | composite z-score [18] | composite z-score [19] | composite z-score [20]
1 | C=CCN1C(=O)[C@]2(Cc3ccccc31)N=C(c1ccc(OCCCO)cc1)O[C@@H]2c1ccccc1 | 0.733 | 0.779 | 0.922 | 0.105 (inactive) | 1.43 | 0.881 | -0.0128 | 0.439 | 0.998 | 1.27 | 1.41 | -2.74 | 0.319 | 0.731 | -0.313 | 0.219 | -0.108 | 0.431 | 1.75 | 0.152
2 | O=c1cccc(-c2ccccc2)o1 | 0.906 | -0.196 | -0.186 | 0.92 (inactive) | 0.421 | 0.211 | -0.648 | -0.337 | -0.1 | 1.4 | -0.815 | -0.144 | -0.491 | -0.604 | -0.108 | -0.0863 | 0.0141 | -0.295 | -0.0971 | -0.0278
3 | O=C(NCc1ccccc1)[C@@H]1c2ccccc2C(=O)N(C2CCCCC2)[C@H]1c1ccc(CO)cc1 | 0.88 | -0.709 | 0.0028 | 0.365 (inactive) | 0.686 | 0.0662 | -0.241 | 0.707 | -0.327 | -0.224 | 1.47 | -0.166 | -0.379 | -0.576 | -0.545 | -0.104 | -0.247 | -0.282 | 0.089 | -0.09
4 | C=C(CCCC)C(=O)CC[C@H](OC(C)=O)c1ccc(CO)o1 | 0.621 | -0.402 | -0.456 | -1.14 (inactive) | 0.123 | 0.2 | -0.567 | -0.139 | -0.0639 | 1.24 | 0.478 | -0.72 | -0.0361 | -0.933 | -1.06 | -0.0182 | 0.13 | -0.196 | 1.43 | -0.28
5 | O=C(NCC(O)CO)[C@@]1(Cc2ccccc2)N=C(c2ccc(OCCCO)cc2)O[C@H]1c1ccccc1 (stereo not given in full) | 0.616 | 1.15 | 1.36 | -0.395 (inactive) | 0.698 | 0.591 | -1.2 | -0.378 | -0.72 | 0.661 | 0.546 | -0.99 | -1.13 | 2.01 | 1.36 | -0.241 | 0.334 | -0.57 | 2.48 | 1.77
6 | CCOC(=O)C[C@H]1[C@H](OC(=O)c2ccc(C(=O)c3ccccc3)cc2)[C@@H](NC(=O)c2ccc3ccccc3n2)c2cc(OCCCO)ccc2N1C(=O)c1ccc2ccccc2n1 | 0.143 | 0.492 | 0.661 | -0.679 (inactive) | 0.418 | 0.232 | 0.703 | 0.154 | 0.0952 | 0.41 | 1.03 | -0.931 | 0.691 | 0.338 | -0.59 | 0.0761 | -0.0904 | -0.158 | 1.92 | 0.583
7 | C=C[C@@H](C)[C@@H](OC(=O)Nc1ccc(OC)cc1)c1ccc(O)c2ccccc12 | 1.13 | -0.241 | -0.576 | -0.0898 (inactive) | 0.856 | 0.357 | 0.762 | 0.723 | 0.475 | 1.24 | 0.118 | -1.84 | 0.312 | -0.27 | -0.667 | -0.152 | -0.223 | -0.409 | -0.0999 | -0.511
8 | CC(C)C(CO)N1C(=O)[C@@H]2[C@H]3C(=O)OCC=C[C@H]3OC23C=CCN(c2ccc4ccccc4c2)C(=O)[C@@H]13 (stereo not given in full) | 0.233 | -0.387 | 0.343 | 0.0617 (inactive) | -0.617 | -1.15 | -1.04 | -1.3 | -0.688 | -0.141 | -0.177 | -0.453 | -0.425 | -0.468 | -0.367 | -0.148 | -0.283 | -0.463 | -1.05 | -0.256
9 | COC(=O)[C@@]1(Cc2ccccc2)[C@H]2c3cc(C(=O)N(C)C)n(Cc4cc(F)c(F)c(F)c4)c3C[C@H]2CN1C(=O)c1ccccc1 | 1.47 | 0.375 | 1.22 | -3.26 (inactive) | 0.86 | -0.629 | 0.0296 | 0.521 | -0.818 | 0.748 | 1.28 | -1.87 | -0.762 | 1.39 | 0.449 | 0.216 | 0.415 | 1.79 | 0.845 | 0.517
10 | CC(C)[Si]1(C(C)C)O[C@@H](c2ccccc2)c2cc(-c3ccc(-c4ccc(Cl)c(Cl)c4)o3)nc(CCc3ccccc3)c21 | -0.708 | 0.147 | 0.731 | 0.428 (inactive) | -0.707 | -0.345 | -0.844 | -1.54 | -1.25 | 0.949 | 0.0027 | -2.07 | -1.32 | -0.411 | 0.873 | -0.152 | 0.0141 | -0.0118 | -0.193 | -1.17
11 | C=CCNC(=O)[C@H]1[C@@H]2C(=O)O[C@@H](c3ccccc3)[C@@H](c3ccccc3)N2[C@@H](c2ccc(OCCO)cc2)[C@]12C(=O)N(C(=O)OCCOC)c1ccc(C#CC3(O)CCCCCC3)cc12 | 1.55 | 0.456 | 0.33 | -0.569 (inactive) | 1.42 | 1.31 | 1.02 | 1.48 | 1.23 | 1.18 | 1.18 | -2.07 | 1.2 | 0.494 | -0.12 | 0.0342 | -0.0035 | 1.7 | 1.07 | 1.52
12 | CO[C@H]1O[C@H](CO)[C@@H](OC(=O)Nc2ccccc2-c2ccccc2)[C@H](OC(=O)Nc2ccccc2-c2ccccc2)[C@H]1OC(=O)Nc1ccccc1-c1ccccc1 | 1.54 | 0.677 | 0.607 | -0.316 (inactive) | 1.4 | 1.35 | 0.197 | 1.36 | 0.289 | 0.628 | 1.05 | -2.43 | 0.591 | 1.08 | -0.588 | 0.0321 | 0.431 | 0.225 | 1.41 | 1.73
13 | COc1ccc(C#Cc2ccc3c(c2)[C@]2(C(=O)N3)[C@H](c3ccc(OCCO)cc3)N3[C@H](c4ccccc4)[C@H](c4ccccc4)OC(=O)[C@H]3[C@@H]2C(=O)Nc2nc3ccccc3s2)cc1 | 1.29 | 0.771 | 0.72 | 3.63 (inactive) | 1.3 | 1.29 | 0.655 | 1.38 | 0.618 | 0.331 | 1.34 | -2 | 0.776 | 1.57 | 0.446 | 0.104 | 0.0711 | 0.83 | 0.0329 | 1.52
14 | C=CCC(OC(C)=O)[C@@H]1[C@@H](N(Cc2ccc(-c3ccccc3)cc2)C(=O)c2ccc(C)cc2)c2cc(OCCCO)ccc2N1C(=O)Cc1ccc(OC)cc1 (stereo not given in full) | 1.36 | -0.0745 | -0.216 | -1.03 (inactive) | 0.191 | -0.159 | 0.0485 | 0.0762 | 0.22 | 1.23 | 0.422 | -0.75 | 0.0181 | -0.0181 | -0.164 | 0.0115 | -0.273 | -0.0579 | 0.0982 | 1.73
15 | O=C1C2C=CC(C(O)c3ccc(-c4ccccc4)s3)N(Nc3ccccc3F)C2C(=O)N1c1ccccc1 (stereo not given) | 0.913 | 1.22 | 1.27 | 0.25 (inactive) | 0.772 | 0.806 | 0.247 | 0.817 | 0.0154 | 0.948 | 1.37 | 1.78 | -0.0452 | 1.95 | 1.24 | -0.0758 | 0.274 | -0.54 | 0.599 | 1.21
16 | C[N+](C)(C)CCCC[C@@H]1NC(=O)[C@@H]2C[C@H](C(=O)NCCCCCCNC(=O)CS)[C@H](c3cccc(OCCO)c3)N2C1=O | 1.58 | -0.209 | 0.111 | -0.451 (inactive) | 0.0947 | -0.755 | -1.01 | -0.0324 | 0.383 | 0.439 | -0.568 | -0.154 | 0.382 | -0.485 | -0.467 | -0.233 | -0.0553 | -0.331 | 0.567 | 2.15
17 | O=C1OCCC/C=C\[C@H]2OC34C=CCN(CCN5CCOCC5)C(=O)[C@H]3N(CCO)C(=O)[C@@H]4C12 (stereo not given in full) | 1.66 | -0.214 | 0.0583 | -1.15 (inactive) | -0.506 | -0.707 | -0.676 | -1.14 | -0.507 | -0.68 | -0.359 | 0.0112 | -0.416 | -0.0877 | 0.124 | -0.176 | -0.2 | 0 | -0.0137 | -0.938
